DUSP1 inh: MKP-1 phosphatase inhibitors, primary screen, biochemical, in vitro; Dual specificity protein phosphatase 1 (Homo sapiens), P28562; recombinant MKP-1, OMFP hydrolysis fluorescence; inhibition, %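 (compounds tested at a single concentration somewhere between 10 and 100 µM)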; 0.15% of 65,000 active; AID 374, 2006;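 active = inhibition above about 50%, limit read from the data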;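 also: 0% = DMSO max control wells and 100% = wells with enzyme stopped by NaOH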
Target sequence (P28562 whole entry, looked up): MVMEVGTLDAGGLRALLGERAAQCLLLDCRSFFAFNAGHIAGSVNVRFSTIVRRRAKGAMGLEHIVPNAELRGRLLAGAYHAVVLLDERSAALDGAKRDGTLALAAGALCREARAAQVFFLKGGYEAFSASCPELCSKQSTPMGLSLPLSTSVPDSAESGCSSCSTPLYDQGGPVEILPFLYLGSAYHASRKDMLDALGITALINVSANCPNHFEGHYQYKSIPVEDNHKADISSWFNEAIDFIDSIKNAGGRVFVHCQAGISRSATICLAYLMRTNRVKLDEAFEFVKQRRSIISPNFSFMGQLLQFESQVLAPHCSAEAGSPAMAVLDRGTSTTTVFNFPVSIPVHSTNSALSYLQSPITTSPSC
Cdc25B inh: inhibitors of Cdc25B phosphatase catalytic domain, primary screen, biochemical, OMFP fluorescence; M-phase inducer phosphatase 2 (Homo sapiens), P30305; recombinant Cdc25B, OMFP fluorescence Ex485/Em525; inhibition, %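 (compounds tested at 10 µM final in the well)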; 0.1% of 65,000 active; AID 368, 2006; in the data active = inhibition above about 50%
PLAP act: PLAP enzyme activators, biochemical, luminescence, HTS; 1.2% of 96,000 active; activation fold at 20 µM; Alkaline phosphatase, placental type (Homo sapiens), P05187; purified PLAP enzyme, luminescent substrate read-out; stronger effect = higher value; in the data active = activation fold above about 2
TNAP act DEA: human TNAP enzyme activators, primary screen, biochemical, luminescent, intermediate phosphate acceptor level. Alkaline phosphatase, tissue-nonspecific isozyme (Homo sapiens), P05186. purified TNAP, CDP-star luminescence, 100 mM DEA, 30 min; stronger effect = higher value; scale: 0 levamisole-inhibited, 1 vehicle-only enzyme. activation factor at 20 µM. 64,000 tested, under 10 active. AID 813, 2007;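 active = activation factor of at least 2 at 20 µM, relative to controls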
HePTP inhibitor: inhibitors of human HePTP phosphatase, primary screen, biochemical, absorbance, leukemia target; Tyrosine-protein phosphatase non-receptor type 7 (Homo sapiens), P35236; recombinant HePTP phosphatase activity, OD absorbance; inhibition, % at 20 µM; 0.64% of 110,000 active; in the data active = inhibition above about 50%;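 also: plate controls were vehicle for no effect and reference inhibitor for full effect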
Hsp90 block: tumor Hsp90 inhibitors, primary screen, cell lysate, fluorescence polarization, NCI-N417 lysate; Heat shock protein HSP 90-alpha (Homo sapiens), P07900; Cy3B-geldanamycin FP displacement; inhibition, % at 30 µM; 0.35% of 64,000 active;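 active = inhibition above 50%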;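 also: 0% = tracer plus lysate wells and 100% = tracer alone without lysate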
Numbers without * were called inactive; · = not tested or not shown; ! = not active in a repeat. This is a sample that favours compounds with a hit; in the whole collection about 1.5% have one here.

SMILES	DUSP1 inh	Cdc25B inh	PLAP act	TNAP act DEA	HePTP inhibitor	Hsp90 block
Cc1nnc(NC(=O)CSc2nnc(CCc3nc4ccccc4[nH]3)n2C)s1	-7	-2	2.1*	0.9	7	-2
O=C1NC(=S)S/C1=C/c1cc2c(cc1Cl)OCO2	·	·	·	·	-6	·
O=C(NC(=S)NNc1nc(-c2ccccc2)cs1)c1cc2ccccc2oc1=O	·	·	·	·	99*	·
O=C(CSc1ncccc1-c1nc2ccccc2[nH]1)NCc1ccco1	2	11	2*	0.9	0	-11
Cc1cc(=O)[nH]c(-n2[nH]c3c(c2=O)CCCC3)n1	·	·	2.6*	·	·	·
CCOC(=O)C(CCOCCOc1cc(C)cc(C)c1C)C(=O)OCC	·	·	·	·	2	·
CCOC(=O)c1cc(CC)sc1NC(=O)c1cc([N+](=O)[O-])ccc1N1CCN(CC)CC1	·	·	·	·	-8	·
O=C(O)c1cccc(N2C(=O)CC(Nc3ccc(N4CCOCC4)cc3)C2=O)c1 (centres undefined)	·	·	·	·	61*	·
Cc1c(C(=O)NC2CCSC2=O)cccc1[N+](=O)[O-] (centres undefined)	·	·	·	·	55*	·
O=C(N/N=C\c1cc(Br)cc(I)c1O)c1ccc([N+](=O)[O-])cc1	·	·	·	·	-3	·
Nc1ccc(S(=O)(=O)NNC(=O)C(=O)NNc2ccccn2)cc1	·	·	1.7	·	·	·
N=C1S/C(=C\c2ccc(-c3cccc([N+](=O)[O-])c3)o2)C(=O)N1c1ccc2c(c1)OCO2	·	·	·	·	3	·
C=CCNC(=S)NNC(=O)C(CCC(C)C)CC(C)(C)O (centres undefined)	·	·	2.7*	·	·	·
Cc1ccc2[nH]c3nc(N/N=C/c4cccs4)nnc3c2c1	·	·	·	·	-8	·
COc1ccc(-c2nnc3sc(C4CCCCC4)nn23)cc1OC	15	-10	2.1*	1.1	0	2
Cc1ccc(/C=C2\SC(=N)N(c3ccc(F)cc3)C2=O)cc1	·	·	·	·	-16	·
O=C(NCc1ccccc1)c1ccc(Cl)c(S(=O)(=O)N2CCCCC2)c1	·	·	·	·	-15	·
CCCC(=O)Nc1nc(-c2ccc3c(c2)OCCO3)cs1	-4	-5	0.9	0.9	4	-2
O=C(NNC(=S)Nc1ccccc1)c1ccncc1	·	·	2*	·	·	·
O=c1c2c(nc3cc(-c4cccs4)[nH]n13)CCS2	·	·	·	·	7	·
COCc1[nH]nc2c1C1(C(=O)N(C)c3ccccc31)C(C#N)=C(N)O2 (centres undefined)	25	2	1	0.9	6	-4
Cc1ccc(NC(=S)NNC(=O)c2cn(C)nc2C)cc1	·	·	2.3*	·	·	·
Cc1cccc(NC(=O)c2c(O)c3cccc4c3n(c2=O)CCC4)n1	11	-17	1.3	1	-3	50*
Cc1ccc(NC(=S)NNC(=O)c2ccccc2OC(F)F)cc1	·	·	1.8	·	·	·
C=CCOc1ccc(/C=N/NC(=O)C(=O)NCc2ccccn2)cc1	·	·	·	·	-12	·
SMILES	DUSP1 inh	Cdc25B inh	PLAP act	TNAP act DEA	HePTP inhibitor	Hsp90 block
O=C(O)CCN1C(=O)/C(=C2\C(=O)N(Cc3ccccc3Cl)c3ccccc32)SC1=S	·	·	·	·	102*	·
O=C(NCC1CCCO1)c1ccc(S(=O)(=O)N2CCOCC2)cc1 (centres undefined)	·	·	·	·	-3	·
COc1ccc(C2(O)CCN(CC(=O)Nc3nccs3)CC2)c(OC)c1	-4	-7	2.4*	0.9	4	-3
O=C(O)c1cccc(NC2=C(Cl)C(=O)N(c3ccc(Cl)cc3)C2=O)c1	·	·	·	·	104*	·
O=C1NN(c2ccccc2)C(=O)/C1=C/c1cccc(Cl)c1Cl	·	·	·	·	5	·
CC(C)c1cc(Nc2nccs2)cc(C(C)C)c1O	·	·	·	·	84*	·
COc1ccc(-n2c(O)cnc2Nc2nc(C)cc(C)n2)cc1OC	·	·	2.7*	·	-6	·
CCOc1ccc(S(=O)(=O)Nc2ccc3c(c2)OCO3)c2cccnc12	-7	2	1.2	0.9	8	54*
CCOC(=O)c1ccccc1NC(=O)CN(c1ccc(C)cc1)S(C)(=O)=O	·	·	·	·	-13	·
CCC/C(O)=C1/C(=O)CC(C)(C)CC1=NCCCCCCN=C1CC(C)(C)CC(=O)/C1=C(/O)CCC	·	·	·	·	-4	·
O=C(NCCOc1nc(N2CCOCC2)nc(N2CCOCC2)n1)Nc1ccccc1	·	·	1.1	·	·	·
CN(C)CCCNS(=O)(=O)c1ccc(N2CCC(c3ccc(Cl)cc3)=N2)cc1	·	·	2.3*	·	·	·
CC(=O)c1ccc(NC(=O)CSc2nnc(Cc3cccn3C)n2-c2ccc(F)cc2)cc1	17	-8	1.7	0.9	3	87*
Cc1ccc(SC(C)C(=O)Nc2ncn[nH]2)cc1 (centres undefined)	2	5	2.1*	1.5	1	-15
CCOc1ccc(S(=O)(=O)NCc2ccccn2)cc1	·	·	2*	·	·	·
COc1ccc(/C=C2\C(=O)N(c3ccc(F)cc3)N=C2C)c(OC)c1	·	·	·	·	6	·
COc1cc(NC(=O)CN(c2ccc(C)cc2)S(=O)(=O)c2c(C)n[nH]c2C)cc(OC)c1	24	-14	1.6	1	42	-4
N#CC1=C(N)Oc2cc(N)ccc2C1c1ccc(OCc2ccccc2)cc1 (centres undefined)	·	·	·	·	-4	·
CCOC(=O)Cc1[nH]nc2c1C(c1cccc(OC)c1OC)C(C#N)=C(N)O2 (centres undefined)	-3	-10	2.2*	1	8	0
CSc1nc(NCc2ccco2)c2ccccc2n1	·	·	0.8	·	·	·
CCN(CC(=O)N1CCCCCC1)S(=O)(=O)c1ccc(Cl)cc1	2	3	1.1	0.9	11	-8
c1n[nH]c(SCCCCSc2ncn[nH]2)n1	-5	-1	2.6*	1.2	10	-2
O=c1c2ccc([N+](=O)[O-])c3cccc(c32)c2nc3ccccc3n12	·	·	0.9	·	·	·
CCOC(=O)c1ccc(NC(=S)NC(NC(=O)c2ccccc2)C(Cl)(Cl)Cl)cc1 (centres undefined)	·	·	·	·	8	·
CCCCNC(=O)CCC(=O)Nc1ncc(-c2ccc(C)cc2)n1C	-8	7	2*	0.9	-4	-3
SMILES	DUSP1 inh	Cdc25B inh	PLAP act	TNAP act DEA	HePTP inhibitor	Hsp90 block
CN1CC(=O)N/C1=N\C(=O)Nc1ccc2c(c1)N(C)C(=O)CS2	10	-9	2.8*	1.1	-3	-2
Cc1cc(C)n(Cc2ccc(C(=O)O)cc2)n1	·	·	0.9	·	·	·
N#CC1C(=O)NC(=S)C(C#N)C12CCC(c1ccccc1)CC2 (centres undefined)	·	·	·	·	12	·
Clc1ccccc1CSc1nc2ccncc2[nH]1	·	·	2.7*	·	·	·
COc1ccc(-n2cnc3c(sc4nccc(N(C)C)c43)c2=O)cc1	4	-14	1.4	1	105*!	-1
COc1cc(OC)cc(-n2nc(C(=O)NCCCN3CCOCC3)c3ccccc3c2=O)c1	-3	76*	1.6	0.9	7	-1
Cc1cc(C)c(C)c(C=C2C(=O)c3ccccc3C2=O)c1C	·	·	·	·	-2	·
CCCCOC(=O)c1ccc(NC(=O)CSCc2n[nH]c(=O)[nH]2)cc1	17	-6	2.1*	1.2	1	-4
COc1ccc(OC)c(-n2c(-c3ccc(C)cc3)n[nH]c2=S)c1	·	·	0.9	·	·	·
COC(=O)c1cccc(-c2ccc(/C=C3\C(=O)N(c4cccc(C(=O)O)c4)N=C3C)o2)c1	·	·	·	·	102*	·
CCCC/C(CC)=N\NC(=O)c1cc([N+](=O)[O-])cc([N+](=O)[O-])c1	·	·	·	·	-16	·

Screens as filed in PubChem BioAssay.
